# A number with no mark means an inactive call. The rule behind the calls is not given here.
# Molecular target: Pantothenate synthetase (Mycobacterium tuberculosis (strain ATCC 25618 / H37Rv)) (UniProt P9WIL5)
# Experiment: Recombinant Mtb pantothenate synthetase (PanC) inhibitors, coupled enzyme, confirmatory (AID 375);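 note: 0% = full reaction with vehicle and 100% = no enzyme background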
# Settings: coupled enzyme assay; at 10 µM, stronger effect = higher value
# Chain of Pantothenate synthetase (Mycobacterium tuberculosis (strain ATCC 25618 / H37Rv)) (P9WIL5 whole entry, looked up): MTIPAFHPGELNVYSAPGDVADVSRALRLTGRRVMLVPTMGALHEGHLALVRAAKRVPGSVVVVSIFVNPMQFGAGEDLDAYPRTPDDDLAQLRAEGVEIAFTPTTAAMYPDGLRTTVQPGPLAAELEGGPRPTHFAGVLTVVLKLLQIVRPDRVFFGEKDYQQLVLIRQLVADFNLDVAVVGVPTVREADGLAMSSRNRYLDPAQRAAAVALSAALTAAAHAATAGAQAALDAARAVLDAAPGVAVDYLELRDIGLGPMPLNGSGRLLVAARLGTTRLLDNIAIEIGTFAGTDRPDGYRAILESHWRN
row,Compound,inhibition [%]
1,N#CC1=C(N)N2C(=C(C#N)C13CCCCC3)SC1CCCCC12O (stereo not drawn),0
2,S=c1nc(C2CC2)[nH]c2ccccc12,0
3,Cc1cccc(C)c1NC(=O)CC(NCc1ccco1)C(=O)O (stereo not drawn),0
4,Cc1nc(C)c(C(=O)Nc2ccc(Oc3ccccc3)cc2)o1,0
5,Cc1onc(-c2c(Cl)cccc2Cl)c1C(=O)NCCN1CCOCC1,6
6,c1cncc(-c2nnc(-c3ccco3)o2)c1,4
7,CCC(Sc1ncccc1C(=O)O)C(=O)N1CCCC1 (stereo not drawn),0
8,CC(C)OC(=O)CSc1nnc(-c2ccc(C(C)(C)C)cc2)n1N,0
9,COC(=O)c1cc(-c2ccccc2)sc1NC(=O)c1cc(C)on1,0
10,Cc1ccc2cc(C(c3nnnn3CC3CCCO3)N3CCCC4(CCCCC4)C3)c(=O)[nH]c2c1 (stereo not drawn),0
11,COc1ccccc1NC(=O)NCc1ccc2c(c1)OCO2,1
12,O=C(COC(=O)c1ccc(Br)o1)Nc1ccc(S(=O)(=O)N2CCCC2)cc1,5
13,COc1cccc(-c2nnc(SCC(=O)N3CCCc4ccccc43)o2)c1,0
14,CCC1CCCCN1CCCNC(=O)CC1Oc2ccc(C)cc2NC1=O (stereo not drawn),0
15,O=C(Cn1c(SCC(=O)N2CCCc3ccccc32)nc2ccccc21)N1CCCC1,0
16,CCCC(=O)N(Cc1cc2ccccc2[nH]c1=O)c1ccccc1OC,2
17,CC1(C)CC(=O)c2cnc(NC(=O)Cc3ccc(Cl)cc3)nc2C1,0
18,COc1ccccc1OCCCn1c(=O)oc2ccccc21,0
19,Cn1c(CN2CCCCC2)nc2cc(NC(=O)c3ccccc3)ccc21,0
20,CCCC(=O)Nc1ccc(OCC(O)CNC(C)C)c(C(C)=O)c1 (stereo not drawn),0
21,Cc1cc(Nc2ccccc2N2CCOCC2)n2ncnc2n1,0
22,COC(=O)c1cc2ccsc2n1CC(=O)Nc1cc(C)cc(C)c1,0
23,Cc1nnc(C)c2c(C)n(-c3ccc(Br)cc3)c(C)c12,0

# — PubChem BioAssay
